# Results: ChEMBL document CHEMBL3988442, “University of Dundee, Small-Polar-MMV Screening Library” (2021)
# About 1,200 (3.2%) of roughly 38,000 compounds showed an effect of 50% or more. The median lay at about -58%. The entries come from a sample that favours strong results as a whole.
# Tested on: Plasmodium falciparum
# Test: Calibr Malaria Delayed Death Assay SOP
# Format: functional, organism-based
# Set-up: scale not given: in the data most compounds retested in dose-response had high values
# Conditions: concentration 4.99e-06 (unit not given; other assays of the set use mol/L)
row,Structure (SMILES),Percent Effect [%]
1,Cn1cnnc1CC1CCN(Cc2nn(C)c3cccc(Cl)c23)CC1,-15.19
2,Cc1ccc(C(=O)N2CC(=O)N(Cc3cccs3)CC(O)C2)cc1 (stereo unspecified),-71.11
3,CN1CCCC1CCn1ccnc1-c1nc2ccccc2[nH]1 (stereo unspecified),72.06
4,Cn1cc(CN2CCC3(CCN(c4cnn(C)c4)C3=O)C2)cn1.O=C(O)C(F)(F)F (stereo unspecified),-38.46
5,CCOc1cccc(CNC(=O)c2cnn(CC)c2C(F)(F)F)c1,-100.3
6,CCc1nc(C)c(C(=O)N[C@@H]2c3ccccc3C[C@@H]2O)o1,-65.76
7,Cc1nnc2n1CCN(CCCS(=O)(=O)c1ccccc1)C2,-71.81
8,Cc1nc(N(C)C)nc(-c2cccc(-c3ccn(CCCF)n3)c2)c1C,-133.9
9,CCCc1nc(N2CCCC(CCOC)C2)c2cnn(C)c2n1 (stereo unspecified),-84.44
10,O=C1CC(c2ccc(O)cc2)c2sc(C(=O)O)c(-c3ccccc3)c2N1 (stereo unspecified),-164.8
11,COc1ccc2oc(C(C)NC(=O)NCc3noc(C)n3)c(C)c2c1 (stereo unspecified),-10.38
12,O=C(NCCC(=O)N1CCCC1)c1cccnc1,-130.5
13,CCc1c(-c2ccccc2)nc2c(c(C)c(C)n2CCN(C)C)c1N,66.32
14,Cc1ncnc2c1CCN(C(=O)Cc1ccccn1)CC2.O=C(O)C(F)(F)F,-129.8
15,Cc1ccc(C(=O)N2CCC3(CCC(=O)N(CC(C)O)C3)CC2)c(O)c1 (stereo unspecified),-27.05
16,COc1ccc(C2CCCN2C(=O)NCCCn2cccn2)cc1 (stereo unspecified),-95.69
17,COc1c(C)cnc(CN2CCC(C(=O)N(C)C)CC2)c1C,-25.53
18,CNC(=O)COC(=O)c1ccn(-c2ccc(Cl)c(Cl)c2)n1,-33.36
19,CC(c1ccc(C(F)(F)F)cc1)N1CCN(CCS(C)(=O)=O)CC1 (stereo unspecified),-72.63
20,c1ccc(C2CN(C3CC3)CC3(CCN(Cc4ncc[nH]4)CC3)C2)cc1 (stereo unspecified),35.37
21,CN1CC(NC(=O)Nc2cnn(-c3ccccc3Cl)c2)CCC1=O (stereo unspecified),-125.7

row,Structure (SMILES),Percent Effect [%]
1,Cc1occc1C(=O)NCC1OCCc2cn(C)nc21.O=C(O)C(F)(F)F (stereo unspecified),-17.21
2,CCCn1nccc1C(=O)Nc1nc(C)c(C)s1,-95.22
3,Cc1nc(N(C)C)nc(C)c1NS(=O)(=O)c1ccccc1Cl,-104.4
4,O=C1CCCN1CCC1CCN(C2CCCNC2)CC1 (stereo unspecified),-108.9
5,Clc1ccc(N2CCN(CCCN3CCCCC3)CC2)nc1,68.33
6,Cc1cnn(CCC(=O)N2CCCN(c3ccccc3C#N)CC2)c1,-36.97
7,Cc1cnc(N2CCN(C)CC2)nc1-c1ccnn1C,-103.6
8,CCC(Nc1nc(CCN)nc2ccccc12)c1cc(C)ccn1 (stereo unspecified),-26.25
9,COc1ncc(C(=O)N2CCC(c3nc(C)n4ccsc34)CC2)cn1,-121.9
10,Cc1ncc(CN(C)CC(O)c2ccc(Br)cc2)s1 (stereo unspecified),19.44
11,O=S(=O)(Nc1cnn(C2CCOCC2)c1)c1ccc(Br)cc1,-25.25
12,CSc1ccc(CN(CCO)C(=O)CCc2ccc(O)cc2)cc1,-83.46
13,CO[C@H]1CO[C@@]2(CCCN(C(=O)C3CC=CC3)C2)C1,-81.44
14,CCNC(=O)c1ccc(N2CCCC(c3nccn3C(C)C)C2)nc1 (stereo unspecified),-31.13
15,Cc1nc(CCCC(=O)Nc2cccc(N3CCNC3=O)c2)cs1,-207.5
16,CN(C(=O)CCc1ccncc1)C1CCCN(CCc2ccccc2)C1 (stereo unspecified),-32.08
17,FC(F)(F)c1ccc2nc([C@H]3CCN(C4CCC4)C3)[nH]c2c1,5.22
18,Cc1nc(C)n(C2CCCN(C(=O)CCc3ccccn3)C2)n1 (stereo unspecified),-132.7
19,OCCN1CCc2[nH]nc(C(c3ccccc3)c3ccccc3)c2C1,59.95
20,CN1CCC2(CC1)CC(NC(=O)c1csnn1)c1ccccc1O2.O=C(O)C(F)(F)F (stereo unspecified),-14.05
21,CC(=O)N1CCC(NC(=O)c2cc(Cl)ccc2O)CC1,-71.2

row,Structure (SMILES),Percent Effect [%]
1,FC(F)(F)c1ccnc(N2CCC(c3nccn3CC3CC3)CC2)n1,-11.94
2,Clc1cc(NCc2nccs2)nc2[nH]ccc12,-79.81
3,CC(=O)NC1CCN(c2nc(N)nc3c2CCCC3)C1 (stereo unspecified),-119.8
4,CC(C)c1noc(CCNC(=O)N2CCN(c3cccs3)CC2)n1,-17.65
5,CCSc1cc(C(=O)NCCC(=O)N(C)C)ccn1,-118.1
6,Cn1cc(C(=O)N2CCCC(CN3CCCC3=O)C2)cn1 (stereo unspecified),-14.99
7,Cn1cc(C2CCCN2C(=O)c2cnc(-c3ncccn3)s2)cn1 (stereo unspecified),-23.4
8,O=C(N1CCCC(n2cncn2)C1)C1(c2cccc(F)c2)CCC1 (stereo unspecified),-129.3
9,COc1ccccc1COCC(O)CN(C)Cc1cccc(Cl)c1 (stereo unspecified),-103.6
10,O=S(=O)(NCCCN1CC=CC1)c1cncc(Cl)c1,-214.3
11,CS(=O)(=O)NCc1nnc2n1CCN(Cc1nccs1)C2,-79.56
12,COCCN1C[C@@H]2[C@@H](OC)CCN(Cc3ccco3)[C@@H]2C1.O=C(O)C(F)(F)F.O=C(O)C(F)(F)F,-1.66
13,O=C(O)C(F)(F)F.O=C(c1ccnnc1)N1C[C@@H]2C[C@@H](c3nc(C4CC4)cs3)O[C@@H]2C1,-41.35
14,CC(C)(C)c1nccc(C2(c3ccccc3Cl)CCNCC2)n1,75.06
15,Cn1nc(CN2CCCN(C3CCCC3)CC2)c2c(Cl)cccc21,68.46
16,CC(C)[C@@H]1CN(Cc2ccsc2)C[C@H]1NS(=O)(=O)N(C)C,65.02
17,O=C(O)C(F)(F)F.O=C(O)C(F)(F)F.O=C(c1ccco1)N1C[C@H]2CCCN(Cc3ccncc3)[C@H]2C1,-22.95
18,CSCC[C@H](NC(=O)CCn1ccc2c(Cl)cccc21)C(=O)O,-54.73
19,CCN1CC2(CCC1=O)CCN(Cc1cccc(C#N)c1)CC2,-206
